Results taken from PubChem BioAssay (Tox21).
“And” between values parts separate entries of the source, which are not always exact repeats. Identical values can stand only once. The source holds several records for some structures; these can differ, active in one and inactive in another. The source made the active and inactive calls. Unless noted, calls follow the shape of the dose curve; as a rule, active = well fitted curve in the direction sought with a large enough effect in the repeat runs; inconclusive = weak or mixed curves; inactive = no such curve, though single readings can be large; an effect the other way counts as inactive or inconclusive.

How the values were obtained:
[1] = qHTS assay to identify small molecule antagonists of the glucocorticoid receptor (GR) signaling pathway - cell viability counter screen (AID 720693); also: % is scaled to controls: 0 for no effect and ±100 for the full control effect; nearly all actives have a fitted effect of over 55% in size
[2] = qHTS assay for identifying genotoxic compounds that show differential cytotoxicity against isogenic chicken DT40 cell lines with known DNA damage response pathways - Rev3 mutant cell line (AID 743014); also: nearly all actives have a fitted effect of over 55% in size; also: potency is read from the fitted curve at half-maximal effect
[3] = qHTS assay for identifying genotoxic compounds that show differential cytotoxicity against isogenic chicken DT40 cell lines with known DNA damage response pathways - Rad54/Ku70 mutant cell line (AID 743015); also: nearly all actives have a fitted effect of over 60% in size; also: potency is read from the fitted curve at half-maximal effect
[4] = qHTS assay to identify small molecule antagonists of the androgen receptor (AR) signaling pathway - cell viability counter screen (AID 743033; also: nearly all actives have a fitted effect of over 45% in size; also: potency is read from the fitted curve at half-maximal effect)
[5] = qHTS assay to identify small molecule antagonists of the androgen receptor (AR) signaling pathway using the MDA cell line - cell viability counter screen (AID 743041; also: % is scaled to controls: 0 for no effect and ±100 for the full control effect; nearly all actives have a fitted effect of over 45% in size)
Summary of the method: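 Using the breast carcinoma line MDA-kb2 AR-luc, test chemicals were co-incubated with R1881 for 16 h; CellTiter-Fluor reagent, added at 15.5 h, provided a fluorescence measure of live cells.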

[6] = system: thyroid hormone receptor (rat, GH3 cells); test: qHTS assay to identify small molecule agonists of the thyroid receptor (TR) signaling pathway (AID 743066; calls by dose curve; also: % is scaled to controls: 0 for no effect and ±100 for the full control effect)
[7] = qHTS assay to identify small molecule antagonists of the estrogen receptor alpha (ER-alpha) signaling pathway - cell viability counter screen (AID 743074; calls by dose curve; also: nearly all actives have a fitted effect of over 45% in size; also: potency is read from the fitted curve at half-maximal effect)
[8] = qHTS assay to identify small molecule antagonists of the estrogen receptor alpha (ER-alpha) signaling pathway using the BG1 cell line - cell viability counter screen (AID 743081);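 also: compound given together with 17beta-estradiol as the ER stimulus; % is scaled to controls: 0 for no effect and ±100 for the full control effect; nearly all actives have a fitted effect of over 45% in size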
[9] = qHTS assay to identify small molecule antagonists of the thyroid receptor (TR) signaling pathway - cell viability counter screen (AID 743064); also: nearly all actives have a fitted effect of over 50% in size; also: potency is read from the fitted curve at half-maximal effect
Summary of the method: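 Plate GH3.TRE-Luc cells; incubate 4 h at 37 °C; add compound, then T3 to 1 nM final; incubate 23.5 h; add CellTiter-Fluor; incubate 30 min at 37 °C, 5% CO2; read fluorescence.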

[10] = qHTS assay to identify small molecule antagonists of the thyroid receptor (TR) signaling pathway (AID 743065); also: nearly all actives have a fitted effect of over 55% in size; also: potency is read from the fitted curve at half-maximal effect
Summary of the method: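 Antagonism measured as loss of luciferase signal in GH3 cells stably carrying a TRE-luciferase reporter, co-treated with compound and T3 (1 nM final) for 23.5 h at 37 C. Viability was read in the same well by CellTiter-Fluor.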

[11] = target: Estrogen receptor (Homo sapiens) (UniProt P03372); test: qHTS assay to identify small molecule antagonists of the estrogen receptor alpha (ER-alpha) signaling pathway (AID 743069; active = well fitted curve in the direction sought with a large enough effect in the signal ratio in the repeat runs, not every such curve was filed as active; inconclusive = weak or mixed curves, or effect the other way; inactive = no such curve, though single readings can be large or run the other way; the % refers to the signal ratio; also: potency is read from the fitted curve at half-maximal effect)
Summary of the method: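 Fluorescence intensity from a beta-lactamase FRET substrate served as the read-out. Cells: HEK293 with stably integrated ER-alpha-UAS-bla reporter. Agonist 17beta-estradiol was co-added with compounds; incubation 18 hr at 37C, substrate 2 hr at room temperature.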

[12] = target: Estrogen receptor (Homo sapiens) (UniProt P03372); test: qHTS assay to identify small molecule agonists of the estrogen receptor alpha (ER-alpha) signaling pathway (AID 743075; calls by dose curve; also: potency is read from the fitted curve at half-maximal effect; as to activation: % is scaled to controls: 0 for no effect and ±100 for the full control effect)
[13] = qHTS assay to identify small molecule antagonists of the estrogen receptor alpha (ER-alpha) signaling pathway using the BG1 cell line (AID 743080; calls by dose curve; also: nearly all actives have a fitted effect of over 25% in size; also: potency is read from the fitted curve at half-maximal effect)
Summary of the method: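 Antagonist mode: compounds in DMSO were pinned onto BG1-Luc-4E2 cells alongside 17beta-estradiol agonist, incubated 21.5 h, and ERE-driven luciferase measured with ONE-Glo. Cytotoxicity was multiplexed using CellTiter-Fluor fluorescence.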

Aromatase (Homo sapiens) = Aromatase (Homo sapiens) (UniProt P11511); test: qHTS assay to identify aromatase inhibitors (AID 743083); also: nearly all actives have a fitted effect of over 55% in size; also: potency is read from the fitted curve at half-maximal effect
[14] = target: Estrogen receptor (Homo sapiens) (UniProt P03372); test: qHTS assay to identify small molecule agonists of the estrogen receptor alpha (ER-alpha) signaling pathway using the BG1 cell line (AID 743079); also: nearly all actives have a fitted effect of over 20% in size; also: potency is read from the fitted curve at half-maximal effect
[15] = target: Androgen receptor (Homo sapiens) (UniProt P10275); test: qHTS assay to identify small molecule agonists of the androgen receptor (AR) signaling pathway using the MDA cell line (AID 743040; also: % is scaled to controls: 0 for no effect and ±100 for the full control effect; nearly all actives have a fitted effect of over 20% in size); conditions: MDA-kb2 AR-luc cells, MMTV luciferase, 16 h, stronger effect = higher value
Summary of the method: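 Stable MMTV-luciferase reporter in MDA-kb2 cells; note the promoter carries GR as well as AR response elements. 16 h compound treatment, 37C, 0% CO2; ONE-Glo luminescence endpoint.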

[16] = target: Androgen receptor (Homo sapiens) (UniProt P10275); test: qHTS assay to identify small molecule antagonists of the androgen receptor (AR) signaling pathway using the MDA cell line (AID 743042; also: nearly all actives have a fitted effect of over 55% in size; also: potency is read from the fitted curve at half-maximal effect)
Summary of the method: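 Antagonist mode: compounds plus R1881 agonist added to MDA-kb2 AR-luc cells, incubated 16 h at 37C. Luciferase reporter luminescence quantified, with multiplexed CellTiter-Fluor readout for cell viability.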

[17] = qHTS assay for identifying genotoxic compounds that show differential cytotoxicity against isogenic chicken DT40 cell lines with known DNA damage response pathways - wild type cell line (AID 743012); also: potency is read from the fitted curve at half-maximal effect; nearly all actives have a fitted effect of over 60% in size
Summary of the method: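 Viability by ATP luminescence (CellTiter-Glo, 30 min RT) after 40 h compound treatment at 37 C/5% CO2, using 300 parental DNA repair-proficient DT40 cells per well.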

[18] = target: Androgen receptor (Homo sapiens) (UniProt P10275); test: qHTS assay to identify small molecule antagonists of the androgen receptor (AR) signaling pathway (AID 743035; active = well fitted inhibition curve with a large enough effect in the signal ratio in the repeat runs, not every such curve was filed as active; inconclusive = weak or mixed curves, or effect the other way; inactive = no such curve, though single readings can be large or run the other way; the % refers to the signal ratio; also: % is scaled to controls: 0 for no effect and ±100 for the full control effect)
Summary of the method: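 Antagonist mode: AR-bla HEK293 cells co-treated with test compounds and agonist R1881 for 16 h at 37C, 5% CO2. Beta-lactamase activity read as FRET fluorescence after 2 h room-temperature substrate loading.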

[19] = target: Androgen receptor (Homo sapiens) (UniProt P10275); test: qHTS assay to identify small molecule agonists of the androgen receptor (AR) signaling pathway (AID 743036; active = well fitted activation curve with a large enough effect in the signal ratio in the repeat runs, with a control signal flat, not every such curve was filed as active; inconclusive = weak or mixed curves, or effect the other way; inactive = no such curve, though single readings can be large or run the other way; the % refers to the signal ratio; also: % is scaled to controls: 0 for no effect and ±100 for the full control effect)
Summary of the method: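 Reporter line: GeneBLAzer AR-UAS-bla-GripTite (HEK293). Steps: plate cells, 4 h rest, add compounds, 16 h at 37C, add LiveBLAzer B/G substrate, 2 h at RT, read fluorescence.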

[20] = activity change: at 70.3 µM (top of the series)

Chain of Androgen receptor (Homo sapiens) (P10275 whole entry, looked up): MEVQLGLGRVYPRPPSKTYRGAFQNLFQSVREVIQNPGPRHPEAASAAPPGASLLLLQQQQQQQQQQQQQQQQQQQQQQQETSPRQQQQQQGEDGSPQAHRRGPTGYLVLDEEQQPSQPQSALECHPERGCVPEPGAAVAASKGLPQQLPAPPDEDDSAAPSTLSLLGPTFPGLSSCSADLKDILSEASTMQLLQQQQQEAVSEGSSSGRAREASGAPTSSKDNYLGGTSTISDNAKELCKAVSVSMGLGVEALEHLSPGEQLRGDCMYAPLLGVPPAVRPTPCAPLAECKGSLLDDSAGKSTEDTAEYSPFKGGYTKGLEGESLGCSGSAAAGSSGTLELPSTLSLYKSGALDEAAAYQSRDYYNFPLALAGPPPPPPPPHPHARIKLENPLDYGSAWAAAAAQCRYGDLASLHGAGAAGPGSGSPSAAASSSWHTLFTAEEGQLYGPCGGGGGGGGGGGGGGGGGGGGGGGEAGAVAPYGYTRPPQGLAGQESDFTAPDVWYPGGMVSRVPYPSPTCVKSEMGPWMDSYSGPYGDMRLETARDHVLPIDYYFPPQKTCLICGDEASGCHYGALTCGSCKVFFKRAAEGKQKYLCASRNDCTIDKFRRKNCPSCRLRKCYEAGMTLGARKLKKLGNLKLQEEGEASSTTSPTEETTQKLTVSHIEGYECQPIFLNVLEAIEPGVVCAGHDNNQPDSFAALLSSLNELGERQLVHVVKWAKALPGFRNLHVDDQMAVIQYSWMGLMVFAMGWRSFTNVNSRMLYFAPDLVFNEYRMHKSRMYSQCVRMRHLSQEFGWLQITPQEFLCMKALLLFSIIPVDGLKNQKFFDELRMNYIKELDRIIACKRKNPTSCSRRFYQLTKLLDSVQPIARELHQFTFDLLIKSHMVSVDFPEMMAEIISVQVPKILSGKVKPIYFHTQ
Chain of Aromatase (Homo sapiens) (P11511 whole entry, looked up): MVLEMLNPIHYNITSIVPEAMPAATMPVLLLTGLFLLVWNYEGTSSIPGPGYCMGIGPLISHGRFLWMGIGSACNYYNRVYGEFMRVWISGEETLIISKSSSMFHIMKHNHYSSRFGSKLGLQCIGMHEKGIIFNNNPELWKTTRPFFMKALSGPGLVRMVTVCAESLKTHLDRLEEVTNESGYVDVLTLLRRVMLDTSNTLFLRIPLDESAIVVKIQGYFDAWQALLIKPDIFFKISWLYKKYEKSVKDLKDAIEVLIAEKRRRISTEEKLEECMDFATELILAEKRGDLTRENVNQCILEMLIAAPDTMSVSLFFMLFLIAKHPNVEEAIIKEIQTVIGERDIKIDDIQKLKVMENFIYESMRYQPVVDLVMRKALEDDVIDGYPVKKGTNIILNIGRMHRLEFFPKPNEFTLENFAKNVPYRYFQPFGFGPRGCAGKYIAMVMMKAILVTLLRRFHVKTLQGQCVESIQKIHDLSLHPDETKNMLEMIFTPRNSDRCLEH
Chain of Estrogen receptor (Homo sapiens) (P03372 whole entry, looked up): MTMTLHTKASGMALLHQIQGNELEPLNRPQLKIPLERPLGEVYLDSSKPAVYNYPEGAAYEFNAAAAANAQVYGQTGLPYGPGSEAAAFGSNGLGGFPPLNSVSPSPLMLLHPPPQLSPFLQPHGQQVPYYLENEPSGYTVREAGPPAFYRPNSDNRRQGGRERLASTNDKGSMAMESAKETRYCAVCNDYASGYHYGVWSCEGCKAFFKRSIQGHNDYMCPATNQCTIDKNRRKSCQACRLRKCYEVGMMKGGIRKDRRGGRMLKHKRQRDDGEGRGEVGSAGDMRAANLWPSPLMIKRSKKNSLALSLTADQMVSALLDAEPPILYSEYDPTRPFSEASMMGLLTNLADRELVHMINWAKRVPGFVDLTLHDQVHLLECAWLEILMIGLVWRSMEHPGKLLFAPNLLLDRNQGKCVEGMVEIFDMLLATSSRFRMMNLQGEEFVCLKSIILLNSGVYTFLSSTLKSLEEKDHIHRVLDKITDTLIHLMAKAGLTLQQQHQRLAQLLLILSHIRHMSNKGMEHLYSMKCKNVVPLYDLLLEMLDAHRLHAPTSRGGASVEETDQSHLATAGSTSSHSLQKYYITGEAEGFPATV

CCC(CC)Nc1c([N+](=O)[O-])cc(C)c(C)c1[N+](=O)[O-]
inactive and 54.4 µM (active): Potency [3]
inactive: Potency [1] | Potency [2] | Potency [4] | Potency [5] | Potency [6] | Potency [7] | Potency [8]

Oc1c(Cl)c(Cl)c(Cl)c(Cl)c1Cl
active: Potency [4] 21.4 µM | Potency [9] 26.8 µM | Potency [10] 8.46 µM and 27.2 µM | Potency [11] 8.54 µM [inconclusive] | Potency [13] 59.9 µM and 27.2 µM
inactive: Potency [2] | Potency [5] | Potency [6] | Potency [12] | Potency [8] | Potency (Aromatase (Homo sapiens))

Cc1ccc(OP(=O)(Oc2ccc(C)cc2)Oc2ccc(C)cc2)cc1
inactive: Potency [1] | Potency [4] | Potency [9] | Potency [6] | Potency [7] | Potency [8] | Potency (Aromatase (Homo sapiens))
active: Potency [2] 38.6 µM | Potency [3] 43.2 µM and 48.6 µM

O=C(O)C(F)(F)C(F)(F)C(F)(F)C(F)(F)C(F)(F)C(F)(F)C(F)(F)F
inactive: Potency [1] | Potency [2] | Potency [3] | Potency [4] | Potency [5] | Potency [9] | Potency [10] | Potency [6] | Potency [7] | Potency [8] | Potency (Aromatase (Homo sapiens))

C=CCc1ccc2c(c1)OCO2
inactive: Potency [1] | Potency [2] | Potency [3] | Potency [4] | Potency [5] | Potency [9] | Potency [10] | Potency [6] | Potency [7] | Potency [8] | Potency (Aromatase (Homo sapiens))

CCCCN(CC)c1c([N+](=O)[O-])cc(C(F)(F)F)cc1[N+](=O)[O-]
active: Potency [9] 54.5 µM
inactive: Potency [1] | Potency [2] | Potency [3] | Potency [4] | Potency [5] | Potency [6] | Potency [7] | Potency [8] | Potency (Aromatase (Homo sapiens))

CC(C)(c1cc(Cl)c(O)c(Cl)c1)c1cc(Cl)c(O)c(Cl)c1
inactive: Potency [1] | Potency [2] | Potency [3] | Potency [5] | Potency [8] | Potency (Aromatase (Homo sapiens))
active: Potency [10] 21.7 µM and 48.6 µM
inactive and 61.1 µM (active): Potency [9]

CC(C)C(=O)OCC(C)(C)C(OC(=O)C(C)C)C(C)C (centres undefined)
inactive: Potency [1] | Potency [4] | Potency [5] | Potency [9] | Potency [6] | Potency [11] | Potency [7] | Potency [13] | Potency [8] | Potency (Aromatase (Homo sapiens))
active: Potency [12] 6.92 µM [inconclusive] | Potency [14] 12.2 µM

c1nc[nH]n1
inactive: Potency [1] | Potency [2] | Potency [3] | Potency [4] | Potency [5] | Potency [9] | Potency [11] | Potency [7] | Potency [12] | Potency [14] | Potency [13] | Potency [8] | Potency (Aromatase (Homo sapiens))

N#Cc1cc(Br)c(O)c(Br)c1
active: activity change [15, 20] -6.84% | Potency [16] 61.1 µM | Potency [13] 68.5 µM and 52.5 µM
inactive: Potency [1] | activity change ([15]; at 70.3 µM (top of the series)) -3.58% | Potency [5] | Potency [9] | Potency [6] | Potency [11] | Potency [7] | Potency [12] | Potency [8] | Potency (Aromatase (Homo sapiens))

Oc1cc(Cl)ccc1Oc1ccc(Cl)cc1Cl
inactive and 11.2 µM (active): Potency [7]
inactive and 24.8 µM (active): Potency (Aromatase (Homo sapiens))
active: Potency [17] 7.02 µM | Potency [2] 11.4 µM | Potency [3] 26.6 µM and 10.3 µM | Potency [9] 11.5 µM
inactive: Potency [4] | Potency [5] | Potency [6] | Potency [8]

CCOC(=O)C(C)OC(=O)c1cc(Oc2ccc(C(F)(F)F)cc2Cl)ccc1[N+](=O)[O-] (centres undefined)
inactive: Potency [1] | Potency [4] | Potency [5] | Potency [9] | Potency [6] | Potency [7] | Potency [12] | Potency [8] | Potency (Aromatase (Homo sapiens))
active: Potency [2] 27.3 µM | Potency [3] 21.7 µM | Potency [13] 48.3 µM

c1cc(OCC2CO2)ccc1Cc1ccc(OCC2CO2)cc1 (centres undefined)
inactive: Potency [4] | Potency [18] | Potency [19] | Potency [15, 20] | Potency [5] | Potency [16] | Potency [6] | Potency [7] | Potency [12] | Potency [14] | Potency [13] | Potency [8] | Potency (Aromatase (Homo sapiens))
active: Potency [2] 2.44 µM and 1.54 µM | Potency [3] 61.4 µM and 15.4 µM | Potency [9] 43.5 µM and 48.6 µM

c1ccc(-c2cccc(-c3ccccc3)c2)cc1
inactive: Potency [1] | Potency [4] | Potency [5] | Potency [9] | Potency [6] | Potency [11] | Potency [7] | Potency [12] | Potency [8] | Potency (Aromatase (Homo sapiens))
active: Potency [14] 21.9 µM and 10.9 µM

CC1(C)C(C=C(Cl)Cl)C1C(=O)OC(C#N)c1cccc(Oc2ccccc2)c1 (centres undefined)
inactive: Potency [1] | Potency [2] | Potency [4] | Potency [5] | Potency [9] | Potency [6] | Potency [11] | Potency [7] | Potency [12] | Potency [14] | Potency [13] | Potency [8] | Potency (Aromatase (Homo sapiens))
active: Potency [3] 61.1 µM
